Laboratory results taken from PubChem BioAssay AID1159580 (chemical genetic matrix, 2015).
Screen size: about 5,500 compounds; about 2,000 (36%) were called active. Roughly 18% stayed inconclusive and do not appear here. The list shows a part of the results. A number with no mark means an inactive call. Cut-off read from the data, not from the text of the source: active = normalized growth mostly below about 0.91 (no sharp cut-off); inconclusive = no clear call, values can overlap the other calls; inactive = mostly above about 0.92.

Assay: chemical genetic growth profiling, strain panel (AID 1159580);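 note: tested at 20 µM; growth read once vehicle control cultures reached saturation at 30 °C; 1 = growth at the plate median or of vehicle wells; lower values mean less growth of the strain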
Conditions: growth OD

SMILES: CC/C(=C(/CC)c1ccc(O)cc1)c1ccc(O)cc1
- normalized growth (S. cerevisiae deletion strains, locus YKL009W, strain mrt4, active compounds read low): 0.916
- normalized growth (S. cerevisiae deletion strains, locus YKL068W, active compounds read low): 1.01
- normalized growth (S. cerevisiae deletion strains, locus YKL085W, strain MDH1 (second series), active compounds read low): 0.973
- normalized growth (S. cerevisiae deletion strains, locus YKL085W, strain MDH1, active compounds read low): 0.973
- normalized growth (S. cerevisiae deletion strains, locus YKL160W, strain elf1, active compounds read low): 0.955
- normalized growth (S. cerevisiae deletion strains, locus YKL190W, strain CNB1, active compounds read low): 1
- normalized growth (S. cerevisiae deletion strains, locus YKR001C, strain vps1, active compounds read low): 0.987
- normalized growth (S. cerevisiae deletion strains, locus YKR026C, strain gcn3, active compounds read low): 1.02
- normalized growth (S. cerevisiae deletion strains, locus YKR091W, strain srl3, active compounds read low): 1.01
- normalized growth (S. cerevisiae deletion strains, locus YLL001W, strain dnm1, active compounds read low): 1
- normalized growth (S. cerevisiae deletion strains, locus YLL026W, active compounds read low): 1
- normalized growth (S. cerevisiae deletion strains, locus YLL041C, strain sdh2, active compounds read low): 1.02
- normalized growth (S. cerevisiae deletion strains, locus YLR027C, strain aat2, active compounds read low): 1.01
- normalized growth (S. cerevisiae deletion strains, locus YLR039C, strain RIC1, active compounds read low): 0.481 (active)
- normalized growth (S. cerevisiae deletion strains, locus YLR058C, strain SHM2, active compounds read low): 0.943
- normalized growth (S. cerevisiae deletion strains, locus YLR102C, strain apc9, active compounds read low): 1.01
- normalized growth (S. cerevisiae deletion strains, locus YLR113W, strain HOG1, active compounds read low): 0.963
- normalized growth (S. cerevisiae deletion strains, locus YLR221C, strain rsa3, active compounds read low): 0.956
- normalized growth (S. cerevisiae deletion strains, locus YLR258W, strain gsy2, active compounds read low): 0.963
- normalized growth (S. cerevisiae deletion strains, locus YLR262C, strain YPT6 (second series), active compounds read low): 0.485 (active)
- normalized growth (S. cerevisiae deletion strains, locus YLR262C, strain YPT6, active compounds read low): 0.439 (active)
- normalized growth (S. cerevisiae deletion strains, locus YLR268W, strain sec22, active compounds read low): 0.945
- normalized growth (S. cerevisiae deletion strains, locus YLR320W, strain mms22, active compounds read low): 0.84 (active)
- normalized growth (S. cerevisiae deletion strains, locus YLR330W, strain CHS5, active compounds read low): 0.981
- normalized growth (S. cerevisiae deletion strains, locus YLR342W, strain FKS1 (second series), active compounds read low): 0.89
- normalized growth (S. cerevisiae deletion strains, locus YLR342W, strain FKS1, active compounds read low): 1.01
- normalized growth (S. cerevisiae deletion strains, locus YLR357W, strain rsc2, active compounds read low): 1.14
- normalized growth (S. cerevisiae deletion strains, locus YLR370C, strain arc18, active compounds read low): 1.01
- normalized growth (S. cerevisiae deletion strains, locus YLR371W, strain rom2, active compounds read low): 1.02
- normalized growth (S. cerevisiae deletion strains, locus YLR384C, strain iki3, active compounds read low): 1.02
- normalized growth (S. cerevisiae deletion strains, locus YLR418C, strain cdc73, active compounds read low): 0.956
- normalized growth (S. cerevisiae deletion strains, locus YML016C, strain PPZ1, active compounds read low): 1.01
- normalized growth (S. cerevisiae deletion strains, locus YML032C, strain rad52, active compounds read low): 0.914
- normalized growth (S. cerevisiae deletion strains, locus YML120C, strain ndi1, active compounds read low): 1.01
- normalized growth (S. cerevisiae deletion strains, locus YML124C, strain tub3, active compounds read low): 1.01
- normalized growth (S. cerevisiae deletion strains, locus YMR058W, strain fet3, active compounds read low): 0.974
- normalized growth (S. cerevisiae deletion strains, locus YMR078C, strain ctf18, active compounds read low): 1
- normalized growth (S. cerevisiae deletion strains, locus YMR125W, strain sto1, active compounds read low): 1.09
- normalized growth (S. cerevisiae deletion strains, locus YMR129W, active compounds read low): 1.02
- normalized growth (S. cerevisiae deletion strains, locus YMR205C, strain PFK2, active compounds read low): 0.943
- normalized growth (S. cerevisiae deletion strains, locus YMR223W, strain ubp8, active compounds read low): 0.942
- normalized growth (S. cerevisiae deletion strains, locus YMR231W, strain pep5, active compounds read low): 1.03
- normalized growth (S. cerevisiae deletion strains, locus YMR307W, strain GAS1, active compounds read low): 0.569 (active)
- normalized growth (S. cerevisiae deletion strains, locus YNL067W, strain RPL9B, active compounds read low): 0.933
- normalized growth (S. cerevisiae deletion strains, locus YNL071W, strain lat1, active compounds read low): 0.913 (active)
- normalized growth (S. cerevisiae deletion strains, locus YNL153C, strain GIM3, active compounds read low): 0.918
- normalized growth (S. cerevisiae deletion strains, locus YNL183C, strain NPR1, active compounds read low): 0.921
- normalized growth (S. cerevisiae deletion strains, locus YNL209W, strain ssb2, active compounds read low): 0.981
- normalized growth (S. cerevisiae deletion strains, locus YNL233W, strain BNI4, active compounds read low): 0.896
- normalized growth (S. cerevisiae deletion strains, locus YNL248C, strain rpa49, active compounds read low): 1.02
- normalized growth (S. cerevisiae deletion strains, locus YNL250W, strain rad50, active compounds read low): 1
- normalized growth (S. cerevisiae deletion strains, locus YNL271C, strain bni1, active compounds read low): 1
- normalized growth (S. cerevisiae deletion strains, locus YNL298W, strain CLA4, active compounds read low): 0.914
- normalized growth (S. cerevisiae deletion strains, locus YNL307C, strain MCK1, active compounds read low): 0.995
- normalized growth (S. cerevisiae deletion strains, locus YNL322C, strain KRE1 (second series), active compounds read low): 1.03
- normalized growth (S. cerevisiae deletion strains, locus YNL322C, strain KRE1, active compounds read low): 0.992
- normalized growth (S. cerevisiae deletion strains, locus YNR049C, strain mso1, active compounds read low): 1.01
- normalized growth (S. cerevisiae deletion strains, locus YNR052C, strain pop2, active compounds read low): 0.99
- normalized growth (S. cerevisiae deletion strains, locus YOL006C, strain TOP1, active compounds read low): 0.73
- normalized growth (S. cerevisiae deletion strains, locus YOL012C, strain htz1): 1.4
- normalized growth (S. cerevisiae deletion strains, locus YOL147C, strain pex11, active compounds read low): 1.02
- normalized growth (S. cerevisiae deletion strains, locus YOR001W, strain rrp6, active compounds read low): 0.997
- normalized growth (S. cerevisiae deletion strains, locus YOR061W, strain CKA2, active compounds read low): 0.976
- normalized growth (S. cerevisiae deletion strains, locus YOR069W, strain VPS5, active compounds read low): 1
- normalized growth (S. cerevisiae deletion strains, locus YOR070C, strain gyp1, active compounds read low): 0.945
- normalized growth (S. cerevisiae deletion strains, locus YOR080W, strain dia2, active compounds read low): 1.02
- normalized growth (S. cerevisiae deletion strains, locus YOR083W, strain WHI5, active compounds read low): 0.948
- normalized growth (S. cerevisiae deletion strains, locus YOR106W, strain vam3, active compounds read low): 0.951
- normalized growth (S. cerevisiae deletion strains, locus YOR136W, strain idh2, active compounds read low): 1.01
- normalized growth (S. cerevisiae deletion strains, locus YOR144C, strain elg1, active compounds read low): 1.01
- normalized growth (S. cerevisiae deletion strains, locus YOR184W, strain ser1, active compounds read low): 0.812 (active)
- normalized growth (S. cerevisiae deletion strains, locus YOR231W, strain MKK1, active compounds read low): 0.976
- normalized growth (S. cerevisiae deletion strains, locus YOR265W, strain rbl2, active compounds read low): 0.999
- normalized growth (S. cerevisiae deletion strains, locus YOR270C, strain vph1, active compounds read low): 0.728 (active)
- normalized growth (S. cerevisiae deletion strains, locus YOR290C, strain snf2, active compounds read low): 0.961
- normalized growth (S. cerevisiae deletion strains, locus YOR316C, strain cot1, active compounds read low): 1
- normalized growth (S. cerevisiae deletion strains, locus YPL051W, strain arl3, active compounds read low): 0.919
- normalized growth (S. cerevisiae deletion strains, locus YPL055C, strain LGE1, active compounds read low): 0.811
- normalized growth (S. cerevisiae deletion strains, locus YPL078C, strain atp4, active compounds read low): 0.953
- normalized growth (S. cerevisiae deletion strains, locus YPL106C, strain sse1, active compounds read low): 1.12
- normalized growth (S. cerevisiae deletion strains, locus YPL240C, strain hsp82, active compounds read low): 1.01
- normalized growth (S. cerevisiae deletion strains, locus YPL256C, strain CLN2, active compounds read low): 0.977
- normalized growth (S. cerevisiae deletion strains, locus YPR119W, strain clb2, active compounds read low): 1
- normalized growth (S. cerevisiae deletion strains, locus YPR141C, strain kar3, active compounds read low): 1.03
- normalized growth (S. cerevisiae deletion strains, locus YPR163C, strain tif3, active compounds read low): 1.02
- normalized growth (S. cerevisiae deletion strains, locus YPR167C, strain met16, active compounds read low): 1
- normalized growth (S. cerevisiae deletion strains, strain wtn01, active compounds read low): 0.971
- normalized growth (S. cerevisiae strains, strain wild type, active compounds read low): 0.948
